Test results taken from PubChem BioAssay AID743279 (National Center for Advancing Translational Sciences (NCATS), 2014).
In all, about 360,000 compounds went through this assay and about 17,000 (4.7%) were called active. About 5% were inconclusive and are not listed. No stated cut-off is given here; in the data, active means activity change below about -50%; inconclusive means mostly about -30% to -49%; inactive means weaker than that. The entries come from a sample that favours actives as a whole.

Test: qHTS for Inhibitors of Inflammasome Signaling: IL-1-beta AlphaLISA Primary Screen
Details: THP-1 LPS/ATP IL-1B secretion, 16 h; at 57.5 µM, stronger effect = lower value
Method in brief: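 Secreted IL-1B measured by AlphaLISA bead assay after 16 h compound exposure of THP-1 cells; compounds (final up to 57.5 uM) added 1 h before LPS (250 ng/mL) and ATP (1.25 mM) stimulation; lower signal means less secretion.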
On the % scale 0 is the no-effect control and ±100 the full control effect.

Activity change, inactive:
COC(=O)CC(CC(=O)OC)n1cccc1 4.98%
C/C(=N/Nc1ccc(Cl)cc1)c1cnnc(-c2ccccc2)n1 58.2%
CC(C)(C)c1ccc(C(=O)NNC(=O)Cc2ccccc2)cc1 0.0784%
NC(=O)C1CCN(C(=O)CC2C(=O)NCCN2Cc2cccc(Oc3ccccc3)c2)CC1 (centres undefined) -6.56%
CCN(CC)CCOC(=O)c1ccc(NC(=O)CNC(=O)c2ccccc2)cc1 7.44%
COc1cc(/C=C2/C(=O)ON=C2C)ccc1OCc1cccc(F)c1 -6.27%
O=C(Cn1ccc([N+](=O)[O-])n1)NCc1cccs1 5.04%
COc1ccc(CN(C)C(=O)Cc2ccsc2)c(OC)c1OC 40.4%
O=C1c2cccnc2C(=O)N1Cc1cccs1 21.3%
Cc1ccc2nc(-c3cccnc3)c(NC3CCCC3)n2c1 -1.15%
CC(=O)Nc1ccc2nc(NC(=O)CS(=O)(=O)c3ccc(F)cc3)sc2c1 2.42%
Cc1ccc([C@@H]2CC(=O)[C@@H]3CN(S(=O)(=O)c4ccc(C)cc4)[C@H](c4ccccc4F)C[C@@H]3N2S(=O)(=O)c2ccc(Cl)cc2)cc1 0%
Cc1cccc(C(=O)Nc2ccc3c(c2)C(=O)N(CC(C)C)C3=O)c1 0.513%
CC(C)CC(CO)N1CCN(C(=O)c2ccc(Cl)cc2Cl)CCC1=O (centres undefined) 4.74%
OCCN1CCN(c2ncnc3c2ncn3[C@H]2CN(Cc3ccco3)C[C@@H](CO)O2)CC1 10%
C/C(COc1ccccc1)=N\NC(=O)c1nnn(-c2nonc2N)c1-c1ccc(C)cc1 -10.3%
Cc1cc(C(=O)N2CCCC2(C)C(=O)O)c(C)o1 (centres undefined) -11.9%
COc1ccc(C(=O)COC(=O)CN2C(=O)C3CC=CCC3C2=O)c(OC)c1 (centres undefined) -15.2%
CCCCCCCCCCCCCCCC(=O)OC/C=C(C)/C=C/C=C(C)/C=C/C1=C(C)CCCC1(C)C -8.52%
COc1ccc(-c2cc(-c3ccc(N)cc3)nc(N)c2C#N)cc1OC 0%
COc1cccc(NC(=O)COC(=O)/C=C/c2ccco2)c1 19.5%
CCc1nc2c(OCCOc3ccccc3)cccn2c1N(C)C(=O)c1ccccc1F -0.777%
CCOc1ccc(Cl)cc1-c1cc(C(=O)NCc2cccs2)[nH]n1 -22.8%
CCNC(=O)C1CCCN(C(=O)c2cc(F)ccc2C)CC1 (centres undefined) 26.6%
Cc1ccc(C(O)c2ncc(-c3ccccc3F)[nH]2)cc1F (centres undefined) 0.413%
COCCNC(=O)C1C(=O)Nc2ccccc2C(=O)N1c1ccc2c(c1)OCCO2 (centres undefined) 23.8%
Cc1ccc(S(=O)(=O)CCC(=O)Nc2nnc(CC(C)C)s2)cc1 -3.21%
COc1ccc(C)cc1S(=O)(=O)N1CCN(S(=O)(=O)c2cc(C(=O)O)ccc2C)CC1 34.7%
COc1ccc([C@H]2N[C@]3(CCCN(CC4CCCCC4)C3=O)[C@H]3C(=O)N(C)C(=O)[C@@H]23)cc1 -15%
O=C(O)c1ccccc1Cc1ccc(F)c2ccccc12 47.2%
CCc1ccc([C@@H]2CC(=O)[C@@H]3CN(S(=O)(=O)c4ccc(C)cc4)[C@H](c4ccc(Cl)cc4)C[C@@H]3N2S(=O)(=O)c2ccc(C)cc2)cc1 9.82%
COc1cc(C(=O)OC(C)C(=O)NCC2CCCCC2)cc(NC(=O)c2ccco2)c1OC (centres undefined) -6.5%
NCCCCC(C(=O)O)N(C(=O)OCc1ccccc1)C(=O)OCc1ccccc1 (centres undefined) -16.2%
Cc1cccc(C(=O)OCC(=O)Nc2sccc2C(N)=O)c1C -7.19%
CCOC(=O)[C@]12CCC=C1N(Cc1ccco1)C(=O)[C@H](CC(=O)N1CCSCC1)C2 -5.81%
COc1ccc(C(=O)ON=C2c3ccccc3-c3ccccc32)cc1OC 0%
CC(C)(C)Cc1c(C2CCCCC2)nc2ccc(Br)cn12 28.2%
COc1ccccc1OCc1ccc(C(=O)N2CCN(C)CC2)o1 10.8%
COc1cccc2cc(C(=O)N(C)C)c(=O)oc12 -12.7%
Cc1cc2oc(=O)cc(CN(C)Cc3ccccc3)c2cc1Cl -8.49%
CCCCCCSc1ccc(-c2nc3ccc(Cl)cn3c2NCc2ccccc2)cc1 -8.09%
COc1ccc(Nc2ncnc3sc(C)cc23)cc1 1.88%
c1ccc(-c2ccccc2OCCN2CCCCC2)cc1 -0.581%
c1ccc(CNc2ncnc3[nH]ncc23)cc1 31.4%
O=c1cc(N2CCCCC2)c(-c2ccccc2)nn1Cc1cccc(F)c1 -2.53%
COc1ccc(OC)c(NC(=O)N[C@H](Cc2ccccc2)C(=O)NN)c1 -13.5%
O=Nc1c(O)cc(O)c2ccccc12 -2.52%
Cc1ccc(Cc2c(C)nc3nc(SCC(=O)NCCN4CCOCC4)nn3c2C)cc1 7.76%

Activity change, active:
COc1ccc(/C=C2/C(=O)OCc3cc(OC)c(OC)cc32)c(OC)c1 -74.3%
O=[N+]([O-])/C=C/c1ccc2c(ccn2Cc2ccccc2)c1 -90.5%
Cc1cc(Cl)ccc1OCc1nc(-c2ccncc2)no1 -55.8%
CC(C)(C)c1cc(P(=O)(c2ccccc2)c2ccccc2)ccc1O -66.1%
CN(O)C(=S)c1ccccc1 -116%
CCN1/C(=C/c2ccc3ccc(C)cc3[n+]2CC)Sc2ccccc21 -101%
COc1ccc(CCNCc2c(-c3ccccc3)n(C)c3ccccc23)cc1 -97.2%
O=C(CC(O)(C(F)(F)F)C(F)(F)F)Nc1ccc(Cl)c(Cl)c1 -71.8%
O=C(O)CCn1cc(/C=C/C(=O)c2ccc(Cl)cc2)c(-c2cccc(Br)c2)n1 -96.6%
O=C(/C=C/c1cccc(C(F)(F)F)c1)N1CCN(c2ccccn2)CC1 -95.2%
Cc1ccccc1C#CC1=CC(=O)CC(C)(C)C1 -52.1%
